A selection: hits, their analogues and other compounds. The true share with any hit is near 7.4%.
Rab9 promoter act = activators of Rab9 promoter | AID 485297 | Huh7 Rab9 promoter-luciferase reporter, luminescence, 24 h | 2.8% of 320,000 active | Potency, µM (titrated, usually from 9.22 µM), without a hit: top-dose activation, negative = inhibition, actives largely listed as activators; also: % of control where 0% means no effect; nearly all actives have a fitted effect of over 60% in size
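Huh7 reporter line, Rab9 promoter upstream of luciferase. Compound exposure 24 h at 37 °C in reduced-serum medium with 10% FBS. Read-out: luminescence.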
ELG1 genotox = genotoxicity induction in ELG1-luciferase HEK293T cells; HEK293T ELG1-luciferase reporter, luminescence, 16 h; Potency, µM (top dose mostly 46 µM), for the others: top-dose activity change, positive = activation, usual class: activators; 1.3% of 330,000 active; also: % of control where 0% means no effect; nearly all actives have a fitted effect of over 60% in size
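DMSO vehicle served as control against compound-treated ELG1-luciferase HEK293T cells; exposure lasted 16 hr at 37 °C and 5% CO2, followed by ONE-Glo luminescence detection after 30 min.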
FLuc modulator = firefly luciferase modulation, counter-screen for miR-21 project | P08659 | purified FLuc, Km substrates, luminescence inhibition | Potency, µM (doses to about 57.5 µM), for the others: top-dose activity change, negative = inhibition, usual class: inhibitors | 6.9% of 360,000 active;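 also: plate controls were vehicle for no effect and reference inhibitor for full effect; nearly all actives have a fitted effect of over 55% in size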
Target sequence (P08659 whole entry, looked up): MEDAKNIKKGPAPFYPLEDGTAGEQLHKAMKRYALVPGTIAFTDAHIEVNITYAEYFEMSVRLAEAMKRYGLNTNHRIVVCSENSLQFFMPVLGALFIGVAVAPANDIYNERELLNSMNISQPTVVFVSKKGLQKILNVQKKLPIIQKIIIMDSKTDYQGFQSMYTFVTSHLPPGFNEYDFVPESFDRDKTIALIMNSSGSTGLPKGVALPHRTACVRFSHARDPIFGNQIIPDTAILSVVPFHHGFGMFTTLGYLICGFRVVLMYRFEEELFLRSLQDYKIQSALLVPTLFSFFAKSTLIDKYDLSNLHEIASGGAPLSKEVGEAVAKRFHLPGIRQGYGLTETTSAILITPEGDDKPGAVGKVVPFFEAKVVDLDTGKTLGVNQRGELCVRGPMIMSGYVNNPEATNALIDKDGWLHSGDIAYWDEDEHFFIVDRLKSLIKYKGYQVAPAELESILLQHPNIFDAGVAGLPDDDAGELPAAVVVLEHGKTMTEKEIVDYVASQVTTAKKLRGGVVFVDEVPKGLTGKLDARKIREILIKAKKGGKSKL
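Purified P. pyralis luciferase (10nM final) with 10uM D-luciferin and 10uM ATP (Km levels) in 50mM Tris acetate pH 7.5, 10mM Mg acetate, 0.01% Tween-20, 0.05% BSA; qHTS 6-point titration, ~60 µM downward; luminescence read.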
NPC1 promoter act = activators of NPC1 promoter | Huh7 NPC1 promoter luciferase reporter, 24 h | Potency, µM (titrated, usually from 9.22 µM), for inactives: at the top dose activation, most hits filed as activators | 2.4% of 320,000 active; also: % of control where 0% means no effect; nearly all actives have a fitted effect of over 60% in size
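NPC1 promoter–luciferase Huh7 cells; 24 h compound; luminescence.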
SMN2 splice up = enhancers of SMN2 splice variant expression | HEK293 SMN2-luciferase splicing reporter, luminescence, 30-36 h | Potency, µM (titrated, usually from 46.1 µM), without a hit: top-dose activity change, positive = activation, actives largely listed as activators | 2.8% of 210,000 active; also: % of control where 0% means no effect; nearly all actives have a fitted effect of over 55% in size
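HEK293 cells carry an SMN2 minigene-luciferase reporter in which exon 7 inclusion puts luciferase in frame. Cells were seeded at 2000 cells/well, attached for 10-12 hours, then exposed to compounds for 30-36 hours at 37C before ONE-Glo luminescence.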
* = called active by the depositor; ? = inconclusive; . = no result given; [ ] = another dose, or the depositor's remark. Calls follow the shape of the dose curve; as a rule, active = well fitted curve in the direction sought with a large enough effect; inconclusive = small, poorly fitted or top-dose-only effect, or another doubt; inactive = no such curve, though single readings can be large; an effect the other way counts as inactive or inconclusive. Potency is read from the fitted curve at half-maximal effect.

SMILES	Rab9 promoter act	ELG1 genotox	FLuc modulator	NPC1 promoter act	SMN2 splice up
CC(C)(C)OC(=O)N1CCC(Cc2cc(-c3cccnc3)no2)(C(=O)O)CC1	-1%	1%	-1%	-10%	.
CNc1ccccc(-c2ccc3cc4c(cc3n2)OCO4)c1=O	?	?	3.4µM*	?	.
O=C(Nc1ccc(Cl)cc1)C1C2CCCCC21 (stereo not given)	4µM*	?	4.8µM*	4µM*	.
COc1cc2c(cc1OC)C(c1ccc(F)cc1)N(c1cccc(C#N)c1)C(=O)C2 (stereo not given)	.	.	-5%	.	3%
CCOc1ccc2nc(SCC(=O)Nc3cc(C)on3)c(C)cc2c1	3%	1%	4%	-6%	.
COc1cccc(C(=O)OCC(=O)c2ccc(Br)s2)c1	0%	1%	7.6µM*	3%	.
O=C(Nc1ccccc1)c1ccc(CSc2ncccn2)cc1	1µM*	?	3.4µM*	1.1µM*	13µM*
Cc1ccsc1C(=O)N/N=C/c1ccc2c(c1)OCO2	0.63µM*	2.3µM*	1.5µM*	0.71µM*	2.5µM*
O=[N+]([O-])c1ccc2nc(-c3ccc(Cl)cc3)[nH]c2c1	1.6µM*	-1%	3µM*	2µM*	3.2µM*
O=C(Nc1ccc(Cl)cn1)c1ccc2nccnc2c1	?	?	12µM*	1.6µM*	.
COc1cc(OC)c(OC)cc1/C=N/NC(=O)c1ccc2nc[nH]c2c1	4%	-3%	11µM*	-1%	.
CCOc1cc(/C=N/O)ccc1OCc1ccc(F)cc1	1%	5%	?	-2%	6%
O=C(Nc1nc2ccccc2[nH]1)c1ccc(OC(F)F)cc1	0.28µM*	1.5µM*	0.54µM*	0.13µM*	.
O=C(NCc1ccc(F)cc1)C(c1cccnc1)N(C(=O)c1csnn1)c1ccccc1 (stereo not given)	0%	-4%	-2%	3%	.
O=C(O)c1cccc(N/N=C/c2cc(Br)cc(Br)c2O)c1	2.8µM*	?	24µM*	?	4%[1.84 µM]
O=C(CCN1C(=O)/C(=C/c2ccccc2Cl)SC1=S)NCCCN1CCOCC1	2%	-4%	?	-24%	.
O=C(NCCOc1ccccc1)c1ccc2c(c1)OCO2	0.28µM*	?	0.76µM*	0.28µM*	2.5µM*
CN(C)c1ccc(/C=C2\N=C(C(C)(C)C)OC2=O)cc1	-4%	0%	1.5µM*	1%	.
O=C(COc1ccc(Cl)cc1)Nc1ccc(Cl)cn1	?	?	12µM*	?	.
CCSc1nn2c(=O)c3ccccc3nc2s1	2.5µM*	5µM*	19µM*	3.5µM*	14µM*
Fc1cc(Br)ccc1NC(=S)Nc1ccccc1	?	9%	19µM*	?	18µM*
Cc1ccc(C2C(=O)c3ccccc3C2=O)cc1	23%	4%	17µM*	12%	.
COc1ccc(-c2cc(-c3ccccc3O)[nH]n2)cc1	3.2µM*	?	0.85µM*	1.8µM*	.
Cc1ccc(-c2n[nH]c(Cc3ccccc3)n2)cc1	2.5µM*	?	19µM*	2.8µM*	.
O=C(Nc1ccccc1)c1ccc(-c2ccccc2Cl)o1	?	?	6µM*	29%	?
SMILES	Rab9 promoter act	ELG1 genotox	FLuc modulator	NPC1 promoter act	SMN2 splice up
c1ccc(CSc2nnc(-c3ccco3)o2)cc1	?	?	17µM*	?	.
Cc1cc(C)c(C)c(S(=O)(=O)N(C)C2CCN(C)CC2)c1C	-6%	-5%	0%	-6%	.
Cc1ccc(-c2nc3cc(Cl)ccc3o2)cc1NC(=O)c1cc2ccccc2o1	.	.	?	.	9%
CCCn1c(-c2ccc(F)cc2)nc2c(NCCN3CCCCC3)nc(C)nc21	.	.	.	.	-5%
Cc1cccc(CNC(=O)c2oc3c(c2C)-c2nn(Cc4ccccc4Cl)cc2CC3)c1	.	.	-10%	.	.
Clc1cccc(Cl)c1CSc1nnc(-c2ccncc2)s1	14%	5%	15µM*	22%	.
CCN(CC)C(=O)CSc1nc2ccc(NC(=O)CSc3nccn3C)cc2s1	1%	-5%	19µM*	9%	-41%
Cc1ccc(CCNC(=O)CCS(=O)(=O)c2cc3c(cc2Cl)NC(=O)CO3)cc1	.	.	0%	.	.

Screens (PubChem)
